According to the supplement of paper PMC10849652:
The full data set covers some 7,900 targets. This sample favours those with a hit. About 0.6% of all pairs of compound and target were hits. A number with no mark means an inactive call.

UniProt P17707, sequence (P17707 whole entry, looked up): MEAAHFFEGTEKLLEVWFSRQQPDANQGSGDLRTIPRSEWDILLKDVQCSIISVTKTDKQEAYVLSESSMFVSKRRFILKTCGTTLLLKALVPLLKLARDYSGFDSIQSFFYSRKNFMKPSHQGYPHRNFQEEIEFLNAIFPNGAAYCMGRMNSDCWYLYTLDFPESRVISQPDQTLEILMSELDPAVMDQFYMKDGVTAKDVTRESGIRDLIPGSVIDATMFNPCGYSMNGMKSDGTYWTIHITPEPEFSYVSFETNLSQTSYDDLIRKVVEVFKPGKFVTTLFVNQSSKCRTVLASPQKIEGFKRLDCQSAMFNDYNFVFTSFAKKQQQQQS
UniProt Q8WV93, sequence (Q8WV93 whole entry, looked up): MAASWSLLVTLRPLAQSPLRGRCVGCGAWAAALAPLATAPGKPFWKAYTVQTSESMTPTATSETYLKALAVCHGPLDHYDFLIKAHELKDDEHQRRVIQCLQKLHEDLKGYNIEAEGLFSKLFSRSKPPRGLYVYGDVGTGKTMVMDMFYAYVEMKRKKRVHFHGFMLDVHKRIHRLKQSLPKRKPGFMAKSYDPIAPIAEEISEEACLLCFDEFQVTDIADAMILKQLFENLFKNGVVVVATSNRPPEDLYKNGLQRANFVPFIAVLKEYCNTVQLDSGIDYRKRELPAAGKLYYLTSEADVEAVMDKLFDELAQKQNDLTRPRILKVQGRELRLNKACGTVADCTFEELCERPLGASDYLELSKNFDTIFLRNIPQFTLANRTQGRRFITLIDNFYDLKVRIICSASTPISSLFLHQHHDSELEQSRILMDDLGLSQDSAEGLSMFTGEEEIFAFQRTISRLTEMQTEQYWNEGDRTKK
UniProt P63010, sequence (P63010 whole entry, looked up): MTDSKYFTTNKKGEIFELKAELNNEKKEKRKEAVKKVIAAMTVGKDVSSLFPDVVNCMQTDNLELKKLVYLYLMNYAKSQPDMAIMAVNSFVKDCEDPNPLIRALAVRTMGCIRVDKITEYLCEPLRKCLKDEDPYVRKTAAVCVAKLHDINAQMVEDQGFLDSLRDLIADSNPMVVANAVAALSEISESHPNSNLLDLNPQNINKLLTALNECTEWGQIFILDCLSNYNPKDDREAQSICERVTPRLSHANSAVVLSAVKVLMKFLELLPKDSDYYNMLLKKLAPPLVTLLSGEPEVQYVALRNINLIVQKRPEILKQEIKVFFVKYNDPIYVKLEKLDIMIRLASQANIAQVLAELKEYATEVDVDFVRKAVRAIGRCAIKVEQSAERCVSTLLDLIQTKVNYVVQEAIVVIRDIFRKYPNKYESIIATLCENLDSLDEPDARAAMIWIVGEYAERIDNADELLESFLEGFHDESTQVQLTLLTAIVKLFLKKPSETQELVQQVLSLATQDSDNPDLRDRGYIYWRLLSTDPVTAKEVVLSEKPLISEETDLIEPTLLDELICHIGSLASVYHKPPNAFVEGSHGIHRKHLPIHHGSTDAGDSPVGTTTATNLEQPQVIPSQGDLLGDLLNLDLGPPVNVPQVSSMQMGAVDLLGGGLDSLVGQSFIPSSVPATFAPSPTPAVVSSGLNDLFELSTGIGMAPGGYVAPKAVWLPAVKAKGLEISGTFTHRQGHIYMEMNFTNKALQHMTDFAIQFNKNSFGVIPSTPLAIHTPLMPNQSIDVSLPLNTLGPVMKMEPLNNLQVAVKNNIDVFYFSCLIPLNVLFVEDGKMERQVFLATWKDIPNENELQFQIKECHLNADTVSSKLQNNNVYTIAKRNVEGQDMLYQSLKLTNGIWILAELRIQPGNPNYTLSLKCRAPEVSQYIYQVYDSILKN
UniProt Q4G176, sequence (Q4G176 whole entry, looked up): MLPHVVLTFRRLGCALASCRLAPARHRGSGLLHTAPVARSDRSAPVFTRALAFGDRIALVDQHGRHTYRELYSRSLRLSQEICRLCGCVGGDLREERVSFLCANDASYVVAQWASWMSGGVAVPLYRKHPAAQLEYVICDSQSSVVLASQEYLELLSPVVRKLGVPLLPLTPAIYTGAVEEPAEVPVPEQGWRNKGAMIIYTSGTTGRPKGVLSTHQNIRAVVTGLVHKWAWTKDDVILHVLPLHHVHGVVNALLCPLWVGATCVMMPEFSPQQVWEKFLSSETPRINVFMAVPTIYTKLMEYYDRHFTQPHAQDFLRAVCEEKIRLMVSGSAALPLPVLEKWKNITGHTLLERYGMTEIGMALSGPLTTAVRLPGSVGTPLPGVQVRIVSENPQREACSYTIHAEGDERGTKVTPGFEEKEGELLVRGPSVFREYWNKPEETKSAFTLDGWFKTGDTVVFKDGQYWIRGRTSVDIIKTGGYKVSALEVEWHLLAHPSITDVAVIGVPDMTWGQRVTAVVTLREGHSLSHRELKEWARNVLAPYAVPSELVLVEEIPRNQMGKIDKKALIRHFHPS
UniProt O43865, sequence (O43865 whole entry, looked up): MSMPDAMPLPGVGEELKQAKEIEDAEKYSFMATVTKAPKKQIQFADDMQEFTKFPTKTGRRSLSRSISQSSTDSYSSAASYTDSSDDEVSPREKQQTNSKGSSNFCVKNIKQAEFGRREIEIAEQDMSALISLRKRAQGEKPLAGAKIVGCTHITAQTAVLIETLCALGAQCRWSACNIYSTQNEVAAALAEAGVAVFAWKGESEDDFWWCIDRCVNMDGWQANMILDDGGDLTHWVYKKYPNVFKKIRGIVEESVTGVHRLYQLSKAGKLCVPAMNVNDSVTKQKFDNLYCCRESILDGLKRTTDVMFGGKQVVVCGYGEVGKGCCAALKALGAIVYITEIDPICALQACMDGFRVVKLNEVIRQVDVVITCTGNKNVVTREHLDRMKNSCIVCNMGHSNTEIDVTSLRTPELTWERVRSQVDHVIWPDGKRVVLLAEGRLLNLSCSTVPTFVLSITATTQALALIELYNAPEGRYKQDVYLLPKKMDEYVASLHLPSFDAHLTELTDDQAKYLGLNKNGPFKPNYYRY
UniProt Q9Y6E2, sequence (Q9Y6E2 whole entry, looked up): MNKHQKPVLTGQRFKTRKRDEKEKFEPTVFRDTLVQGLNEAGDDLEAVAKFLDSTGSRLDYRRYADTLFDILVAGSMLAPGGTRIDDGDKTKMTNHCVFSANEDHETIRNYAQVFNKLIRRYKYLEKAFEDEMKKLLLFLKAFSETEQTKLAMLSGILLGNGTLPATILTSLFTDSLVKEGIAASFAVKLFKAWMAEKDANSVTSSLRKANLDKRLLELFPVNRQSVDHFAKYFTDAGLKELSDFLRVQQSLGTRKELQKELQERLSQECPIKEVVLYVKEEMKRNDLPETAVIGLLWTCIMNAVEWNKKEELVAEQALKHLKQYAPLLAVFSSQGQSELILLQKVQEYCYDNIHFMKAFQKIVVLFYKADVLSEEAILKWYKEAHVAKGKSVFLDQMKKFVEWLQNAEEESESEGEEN
UniProt P31749, sequence (P31749 whole entry, looked up): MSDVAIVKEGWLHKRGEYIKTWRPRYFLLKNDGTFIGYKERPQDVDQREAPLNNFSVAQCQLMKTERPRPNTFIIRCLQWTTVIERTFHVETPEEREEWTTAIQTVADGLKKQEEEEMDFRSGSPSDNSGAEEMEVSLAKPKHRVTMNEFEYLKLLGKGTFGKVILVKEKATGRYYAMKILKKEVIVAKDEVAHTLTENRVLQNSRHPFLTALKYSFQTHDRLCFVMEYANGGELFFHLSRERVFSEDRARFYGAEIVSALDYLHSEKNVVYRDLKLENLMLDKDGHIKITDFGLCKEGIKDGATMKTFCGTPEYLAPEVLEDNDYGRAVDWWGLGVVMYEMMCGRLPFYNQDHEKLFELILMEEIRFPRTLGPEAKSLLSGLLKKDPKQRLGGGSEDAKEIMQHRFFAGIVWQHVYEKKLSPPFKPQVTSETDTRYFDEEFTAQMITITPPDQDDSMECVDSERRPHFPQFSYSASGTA
UniProt Q00973, sequence (Q00973 whole entry, looked up): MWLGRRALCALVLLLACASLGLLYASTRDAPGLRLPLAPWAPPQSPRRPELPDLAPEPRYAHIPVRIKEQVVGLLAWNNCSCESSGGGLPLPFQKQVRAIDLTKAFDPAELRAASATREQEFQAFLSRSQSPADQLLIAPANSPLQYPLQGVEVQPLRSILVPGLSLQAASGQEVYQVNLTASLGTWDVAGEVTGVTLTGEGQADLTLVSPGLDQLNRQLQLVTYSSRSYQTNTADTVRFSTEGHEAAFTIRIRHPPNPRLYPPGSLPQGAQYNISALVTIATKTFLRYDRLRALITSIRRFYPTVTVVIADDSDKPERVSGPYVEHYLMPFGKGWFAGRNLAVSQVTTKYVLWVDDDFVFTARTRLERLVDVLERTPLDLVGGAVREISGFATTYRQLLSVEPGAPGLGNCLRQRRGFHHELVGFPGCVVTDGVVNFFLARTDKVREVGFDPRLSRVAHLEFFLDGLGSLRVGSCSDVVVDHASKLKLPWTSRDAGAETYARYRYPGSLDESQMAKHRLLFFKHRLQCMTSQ
UniProt O14965, sequence (O14965 whole entry, looked up): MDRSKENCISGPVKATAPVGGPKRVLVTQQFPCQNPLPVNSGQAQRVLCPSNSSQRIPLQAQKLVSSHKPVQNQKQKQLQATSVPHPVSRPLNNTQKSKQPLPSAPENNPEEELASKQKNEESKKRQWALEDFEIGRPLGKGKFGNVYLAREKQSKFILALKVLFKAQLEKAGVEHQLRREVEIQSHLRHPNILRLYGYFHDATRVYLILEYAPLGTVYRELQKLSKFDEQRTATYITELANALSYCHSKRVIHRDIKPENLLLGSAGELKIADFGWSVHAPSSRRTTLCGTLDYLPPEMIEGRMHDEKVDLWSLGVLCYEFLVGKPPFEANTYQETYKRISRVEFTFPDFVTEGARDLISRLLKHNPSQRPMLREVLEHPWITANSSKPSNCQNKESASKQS
UniProt Q6QNY0, sequence (Q6QNY0 whole entry, looked up): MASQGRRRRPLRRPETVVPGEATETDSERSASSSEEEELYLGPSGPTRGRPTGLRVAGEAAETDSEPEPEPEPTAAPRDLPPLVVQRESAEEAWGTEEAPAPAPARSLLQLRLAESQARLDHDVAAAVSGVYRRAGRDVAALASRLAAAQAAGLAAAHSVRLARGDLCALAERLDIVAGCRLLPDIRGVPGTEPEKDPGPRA

What follows are targets tested with c1cn2cc(-c3ccc4cn[nH]c4c3)nc(Nc3ccc(N4CCOCC4)cc3)c2n1 [entospletinib] (assay: log2 fold change, soluble protein after heating vs DMSO (PISA); higher = thermal stabilisation; K562 cells, 10 uM, 30 min; active = over 0.2 and 3.5 SD of the protein, either way, in both replicates (recomputed)).
Method in brief: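 Soluble protein was quantified by TMTpro 16plex LC-MS/MS after channel sums were equalised. It was obtained as the supernatant after 21,000xg for 90 min from pooled aliquots of K562 cells (2×10^6 cells/mL, 10 μM compound, 30 min) heated for 3 min across 48°C-58°C and extracted in PBS with 0.5% NP-40 at 4°C. Thermal stability values are relative to control samples and come from duplicates. They are given as log2 fold changes.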
ARL2BP (UniProt Q9Y2Y0) was tested, and the log2 fold change was -0.06.
With AP2B1 isoform 2 (UniProt P63010) the log2 fold change was 0.032.
With AHSA1 (UniProt O95433) the log2 fold change was -0.017.
ADPRHL2 (UniProt Q9NX46) was tested, and the log2 fold change was 0.024.
BLOC1S3 (UniProt Q6QNY0) gave a log2 fold change of -0.079.
With ABCC5 (UniProt O15440) the log2 fold change was 0.028.
Target ABCA4 (UniProt P78363) has a log2 fold change of -0.079.
For ARFGEF1 (UniProt Q9Y6D6), the log2 fold change was -0.009.
BLVRB (UniProt P30043) showed a log2 fold change of 0.069.
ADK (UniProt P55263) was tested, and the log2 fold change was 0.082.
In the case of AHCYL1 (UniProt O43865), the log2 fold change is reported as 0.072.
B4GALNT1 (UniProt Q00973) showed a log2 fold change of 0.074.
Work on BRIP1 (UniProt Q9BX63) yielded a log2 fold change of -0.055.
Target ACAD9 (UniProt Q9H845) has a log2 fold change of 0.02.
Work on AAMP (UniProt Q13685) yielded a log2 fold change of 0.063.
Work on AKAP8L (UniProt Q9ULX6) yielded a log2 fold change of 0.171.
Target AMFR (UniProt Q9UKV5) has a log2 fold change of -0.059.
Target ACSM3 (UniProt Q53FZ2) has a log2 fold change of -0.004.
APOH (UniProt P02749) gave a log2 fold change of 0.206.
For AFG1L (UniProt Q8WV93), the log2 fold change was -0.029.
For BRAF (UniProt P15056), the log2 fold change was 0.035.
With ALG14 (UniProt Q96F25) the log2 fold change was -0.063.
In the case of AP2M1 (UniProt C9JTK4), the log2 fold change is reported as 0.047.
BZW2 (UniProt Q9Y6E2) showed a log2 fold change of 0.002.
For ATP7B (UniProt P35670), the log2 fold change was 0.012.
Work on ALKBH4 (UniProt Q9NXW9) yielded a log2 fold change of -0.029.
ACIN1 (UniProt Q9UKV3) was tested, and the log2 fold change was -0.008.
For ATF1 (UniProt P18846), the log2 fold change was -0.006.
With AZI2 (UniProt Q9H6S1) the log2 fold change was -0.142.
AKT1 (UniProt P31749) was tested, and the log2 fold change was -0.04.
Work on AURKA (UniProt O14965) yielded a log2 fold change of 0.282.
Target ALDH2 (UniProt P05091) has a log2 fold change of -0.025.
With ARL3 (UniProt P36405) the log2 fold change was 0.008.
In the case of ATG9A (UniProt Q7Z3C6), the log2 fold change is reported as -0.025.
AGO1 (UniProt Q9UL18) was tested, and the log2 fold change was -0.2.
With AMD1 (UniProt P17707) the log2 fold change was 0.045.
In the case of BRD8 (UniProt Q9H0E9), the log2 fold change is reported as 0.031.
Work on ACSF3 (UniProt Q4G176) yielded a log2 fold change of -0.059.
